Source: PubChem BioAssay (National Center for Advancing Translational Sciences (NCATS))
BRCT inh red – disrupts BRCA1 BRCT binding to phosphoprotein, red fluorophore readout | BRCT-phosphopeptide binding, red fluorescence polarization | AID 892 | Potency, µM (series often up to 76.9 µM), actives largely listed as inhibitors | hit rate 0.03% among 75,000
Target sequence (P38398 whole entry, looked up): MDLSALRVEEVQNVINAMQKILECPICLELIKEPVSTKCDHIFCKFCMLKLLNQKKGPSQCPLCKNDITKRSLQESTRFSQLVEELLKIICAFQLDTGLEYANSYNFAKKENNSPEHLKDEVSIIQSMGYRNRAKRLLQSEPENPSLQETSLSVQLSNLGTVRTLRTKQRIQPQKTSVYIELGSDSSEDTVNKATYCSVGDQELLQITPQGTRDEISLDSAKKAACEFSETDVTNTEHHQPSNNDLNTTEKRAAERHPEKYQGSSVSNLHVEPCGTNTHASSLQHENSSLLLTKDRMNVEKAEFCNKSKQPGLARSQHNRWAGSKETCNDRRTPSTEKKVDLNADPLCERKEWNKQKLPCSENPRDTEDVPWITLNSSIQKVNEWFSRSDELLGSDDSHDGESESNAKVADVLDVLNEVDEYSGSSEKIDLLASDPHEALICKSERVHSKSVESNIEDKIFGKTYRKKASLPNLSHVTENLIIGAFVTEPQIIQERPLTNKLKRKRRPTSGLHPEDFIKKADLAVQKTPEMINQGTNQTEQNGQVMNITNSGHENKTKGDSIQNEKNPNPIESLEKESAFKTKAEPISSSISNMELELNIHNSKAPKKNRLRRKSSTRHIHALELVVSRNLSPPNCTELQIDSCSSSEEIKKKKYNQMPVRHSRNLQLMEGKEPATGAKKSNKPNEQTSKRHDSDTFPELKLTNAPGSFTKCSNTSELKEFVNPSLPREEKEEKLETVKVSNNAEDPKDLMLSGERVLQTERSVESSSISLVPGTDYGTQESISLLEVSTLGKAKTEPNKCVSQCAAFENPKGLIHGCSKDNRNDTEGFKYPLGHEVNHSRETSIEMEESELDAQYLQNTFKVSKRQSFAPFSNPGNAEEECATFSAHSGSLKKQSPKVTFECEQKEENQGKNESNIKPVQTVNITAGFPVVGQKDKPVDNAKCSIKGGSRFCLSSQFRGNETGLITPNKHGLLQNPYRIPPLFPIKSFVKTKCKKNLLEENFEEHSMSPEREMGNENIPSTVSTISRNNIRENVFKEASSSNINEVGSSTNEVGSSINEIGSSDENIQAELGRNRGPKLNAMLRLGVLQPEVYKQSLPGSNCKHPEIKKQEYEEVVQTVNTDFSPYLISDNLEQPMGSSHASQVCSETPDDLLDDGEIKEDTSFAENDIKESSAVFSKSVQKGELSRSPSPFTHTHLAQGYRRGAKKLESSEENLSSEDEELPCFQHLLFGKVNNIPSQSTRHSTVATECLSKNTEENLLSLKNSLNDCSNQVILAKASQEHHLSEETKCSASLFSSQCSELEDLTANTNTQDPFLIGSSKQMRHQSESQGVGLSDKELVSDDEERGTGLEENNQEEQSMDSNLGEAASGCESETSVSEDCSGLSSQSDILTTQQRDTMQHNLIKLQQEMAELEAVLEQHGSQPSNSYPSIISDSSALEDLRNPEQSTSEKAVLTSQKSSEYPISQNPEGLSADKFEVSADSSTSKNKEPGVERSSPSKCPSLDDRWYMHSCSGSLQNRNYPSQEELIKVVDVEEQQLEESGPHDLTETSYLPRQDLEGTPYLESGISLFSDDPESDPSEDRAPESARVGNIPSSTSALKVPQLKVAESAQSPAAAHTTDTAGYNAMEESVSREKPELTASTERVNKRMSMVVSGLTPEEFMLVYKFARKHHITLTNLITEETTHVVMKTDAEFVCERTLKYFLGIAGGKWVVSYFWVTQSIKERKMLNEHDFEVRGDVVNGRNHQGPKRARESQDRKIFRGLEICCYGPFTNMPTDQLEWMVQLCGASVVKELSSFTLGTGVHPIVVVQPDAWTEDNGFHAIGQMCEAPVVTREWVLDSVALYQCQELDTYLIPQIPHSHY
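Fluorescence polarization: 100 nM His-tagged BRCA1 BRCT with 100 nM TAMRA-labelled phospho-BACH1 decapeptide, phosphate buffer pH 7.3 with 150 mM NaCl, DTT, 0.01% Tween 20; 12 min RT. Binding inhibition seen as FP decrease.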
HEK293 cAMP ctrl – parental HEK293 cAMP activation (counter-screen); parental HEK293 CNG cAMP sensor, membrane potential fluorescence; Potency, µM (highest dose often 57.1 µM), actives largely listed as activators; hit rate 2.5% among 73,000; AID 938; further: nearly all actives have a fitted effect of over 55% in size
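Parental HEK 293 cells stably expressing a modified CNG channel (no TSHR) report cAMP rise as membrane depolarization. Membrane potential dye with 100 uM RO 20-1724 was loaded for 60 min at room temperature, then compound added for 30 min; fluorescence read at 590 nm.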
BRCT inh green – BRCA1 BRCT-phosphoprotein interaction inhibition. BRCA1 BRCT-phosphopeptide binding, green fluorescence polarization. Potency, µM (titrated, usually from 76.9 µM), actives largely listed as inhibitors. hit rate 0.05% among 75,000
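Compounds were incubated for 12 min at room temperature with a complex of 100 nM fluorescein-tagged pBACH1 decapeptide and 250 nM His-tagged BRCT protein. Buffer was phosphate pH 7.3 with EDTA, DTT and Tween 20. Disruption of binding lowers the polarization signal.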
TSHR agonist – TSH receptor (human) agonism | P16473 | HEK293-CNG-TSHR cells (CNG channel as cAMP sensor), membrane potential dye, cAMP | Potency, µM (doses to about 57.1 µM), hits mostly activators | hit rate 0.48% among 73,000 | AID 926; active means well fitted activation curve with a large enough effect in the main read-out, with a control signal flat, not every such curve was filed as active; inconclusive means small, poorly fitted or top-dose-only effect, or a change in a side signal; inactive means no such curve, though single readings can be large or run the other way; reference of the percent scale not stated here;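 further: the control signal comes from parental cells without the receptor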
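HEK 293 cells stably expressing TSHR and a cAMP-gated CNG channel; parental CNG-only cells as counterscreen. Cells preloaded 60 min with membrane potential dye plus 100 uM RO 20-1724, then compound 30 min; fluorescence read at 590 nm.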
YjeE inh – displaces an ADP probe from E. coli YjeE (TsaE). purified YjeE enzyme, qHTS inhibition assay. Potency, µM. hit rate 0.05% among 71,000. AID 605
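Fluorescence polarization of a BODIPY Texas Red–ADP probe (2 uM) bound to purified YjeE (10 uM) was read after 15 min room-temperature incubation with compounds. Loss of polarization marks inhibitors; ADP serves as titrated control.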
Hsp90 Hop PPI – changes Hsp90-Hop TPR2A binding signal, up or down; AlphaScreen TPR2A-His6 binding biotin-Hsp90 C-terminal peptide; Potency, µM (series often up to 57 µM); hit rate 0.44% among 71,000; AID 595; active means well fitted curve in either direction with a large enough effect; inconclusive means small, poorly fitted or top-dose-only effect, or another doubt
Each line names hits and unclear results; the compound was inactive in the other large screens. This is a sample that favours compounds with a hit; in the whole collection about 3.3% have one here. Unless noted, the call rests on the fitted dose curve; in most records, active means well fitted curve in the direction sought with a large enough effect; inconclusive means small, poorly fitted or top-dose-only effect, or another doubt; inactive means no such curve, though single readings can be large; an effect the other way counts as inactive or inconclusive.

Cc1c2ccccc2c(CSC(=N)N)c2ccccc12	none
CCOC(=O)c1cc(-c2ccc3c(c2)OCCO3)nc2c1c(C)nn2CCC#N	HEK293 cAMP ctrl 20µM, TSHR agonist inconclusive, Hsp90 Hop PPI inconclusive
O=c1cc(CSc2nnc(-c3ccccc3)o2)c2ccccc2[nH]1	none
O=C(NCC(=O)N(Cc1ccc(F)cc1)C(C(=O)NC1CCCC1)c1ccco1)c1ccco1 (configuration not stated)	HEK293 cAMP ctrl 16µM, TSHR agonist inconclusive
Oc1ccccc1C(Sc1nc2ccccc2s1)Sc1nc2ccccc2s1	none
Cc1cc2oc(=O)cc(CN3CCN(Cc4ccc5c(c4)OCO5)CC3)c2cc1C	TSHR agonist 2.5µM
CCc1cccc2nc3c(c([Si](C)(C)C)c12)Cn1c-3cccc1=O	HEK293 cAMP ctrl inconclusive, TSHR agonist inconclusive
C[C@H]1[C@H](C)CC[C@@]2(C(=O)O)CC[C@]3(C)C(=CC[C@H]4[C@@]5(C)C[C@@H](O)[C@H](O)[C@@](C)(CO)[C@@H]5CC[C@@]43C)[C@@H]12	HEK293 cAMP ctrl inconclusive, TSHR agonist inconclusive (no result: BRCT inh red, BRCT inh green)
CCC(C)(C)n1nnnc1CN(Cc1cc2cc(OC)ccc2[nH]c1=O)C1CCCC1	HEK293 cAMP ctrl 20µM, TSHR agonist inconclusive
COC(=O)[C@@]1(Cc2ccc(OC)cc2)[C@H]2c3cc(C(=O)N4CCCC4)n(Cc4ccc(OC)c(OC)c4)c3C[C@H]2CN1C(=O)c1ccccc1	HEK293 cAMP ctrl 5.01µM, TSHR agonist inconclusive
COc1cc(C2Nc3cccc4cccc(c34)N2)ccc1OC(C)=O	HEK293 cAMP ctrl 1.3µM, TSHR agonist inconclusive
C=C1CC[C@@H](O)C/C1=C/C=C1\CCC[C@]2(C)[C@@H]1CC[C@H]2[C@@H](C)CCCC(C)C	none (no result: BRCT inh red, BRCT inh green)
Cc1nonc1NC(=O)CSc1nc2cc(Cl)ccc2c2c1CCCC2	HEK293 cAMP ctrl inconclusive, TSHR agonist inconclusive
Cc1csc(SCC(=O)c2cc(C)n(Cc3cccs3)c2C)n1	HEK293 cAMP ctrl 16µM, TSHR agonist inconclusive
CCCCOc1ccccc1NC(=O)Cn1c(-c2nonc2N)nc2ccccc21	HEK293 cAMP ctrl 6.3µM, TSHR agonist inconclusive
O=C(CSc1nnc(-c2ccc(O)cc2)n1Cc1ccco1)c1cccs1	TSHR agonist 10µM
N#CC1=C(N)C(C#N)(C#N)[C@H](c2ccncc2)[C@H]2CC3(CC=C12)OCCO3	none
Cc1cc2oc(=O)cc(CN3CCN(Cc4ccccc4)CC3)c2cc1Cl	none
O=c1c(/C=N/O)c(Nc2ccccc2)nc2ccccn12	none
CCOC(=O)c1cc(-c2ccco2)nc2c1c(C)nn2CCC#N	HEK293 cAMP ctrl inconclusive, TSHR agonist inconclusive
Cn1cccc1C(=O)N1CCC[C@@]2(CCN(c3ccncc3)C2)C1	HEK293 cAMP ctrl 5µM, TSHR agonist inconclusive
Cc1cnc(CNc2cc(-c3ccoc3)ncn2)cn1	none
CC(=O)[C@@H]1[C@H]2[C@H](C(=O)[C@H]3OC[C@@H]2O3)[C@H]2C=Cc3ccccc3N21	none (no result: HEK293 cAMP ctrl, TSHR agonist, YjeE inh, Hsp90 Hop PPI)
CC1CCN(C(=O)C2Cc3ccccc3CN2S(=O)(=O)c2ccc(F)cc2)CC1 (configuration not stated)	HEK293 cAMP ctrl 20µM, TSHR agonist inconclusive
COc1ccc(N(C(=O)c2ccco2)S(=O)(=O)c2cc(OC)ccc2OC)cc1	HEK293 cAMP ctrl 15.8µM, TSHR agonist inconclusive
O=C(c1csnn1)N1CCC2(CC1)CN(c1ccccn1)C2	Hsp90 Hop PPI inconclusive
COc1ccc(NC(=O)N2CCCC3(CCN(S(C)(=O)=O)CC3)C2)cc1	HEK293 cAMP ctrl inconclusive, TSHR agonist inconclusive
O=C(NCc1ccncc1)C12CC3CC(CC(C3)C1)C2	none
[O-]/[N+](=N\O)c1ccccc1	HEK293 cAMP ctrl inconclusive, TSHR agonist inconclusive
O=C(COC(=O)c1ccccc1F)c1ccc(-n2nncc2-c2ccco2)cc1	HEK293 cAMP ctrl 25.1µM, TSHR agonist inconclusive
O=C(CSc1nc2ccccc2c(=O)n1Cc1ccc(C(=O)NC2CC2)cc1)NCc1ccco1	none
Cc1ccc(-c2nn(-c3ccccc3)cc2C2SCC(=O)N2Cc2ccccc2)o1 (configuration not stated)	TSHR agonist 25.1µM
O=C(CSc1ncc(-c2ccccc2)n1-c1ccccc1)NCc1ccco1	HEK293 cAMP ctrl 32µM, TSHR agonist inconclusive, Hsp90 Hop PPI inconclusive
O=c1c2cnn(-c3ccccc3)c2nc(-c2ccco2)n1-c1ccccc1	HEK293 cAMP ctrl 20µM, TSHR agonist inconclusive
Cc1cc2oc(=O)cc(CN3CCCCC3C)c2c(C)c1Cl (configuration not stated)	HEK293 cAMP ctrl 25µM, TSHR agonist inconclusive
COc1[nH]c(/N=C/c2ccccc2)c(C#N)c1C#N	BRCT inh red 31.6µM, BRCT inh green 25.1µM
COc1ccc(-c2noc(CSc3nc4ccccc4c(=O)n3-c3ccccc3)n2)cc1OC	none
CCC(c1nnnn1C1CCCC1)N(Cc1cccs1)Cc1cc2cc(C)ccc2[nH]c1=O (configuration not stated)	none (no result: TSHR agonist)
Clc1ccc(-c2nnc(-c3ccccc3)o2)c(Cl)c1	HEK293 cAMP ctrl 32µM, TSHR agonist inconclusive, Hsp90 Hop PPI inconclusive
Cc1cccc(C)c1NC(=O)CSc1nnc(-c2ccoc2C)n1C	none
Cc1ccccc1-n1nnnc1SCC(N)=O	none
Cc1nnc(NC(=O)CSc2cn(CCNC(=O)c3ccccc3)c3ccccc23)s1	none
O=C(CSc1nnc(C2CCCCC2)n1Cc1ccccc1)NCc1ccco1	HEK293 cAMP ctrl 13µM, TSHR agonist inconclusive
CCOC(=O)c1[nH]c(C)c(CN(CCc2ccc(OC)c(OC)c2)C(=O)CCCC(=O)O)c1C	none
CCOC(=O)c1oc2ccccc2c1NC(=O)C1CCCCC1	HEK293 cAMP ctrl 16µM, TSHR agonist inconclusive
COC(=O)[C@@]1(Cc2ccc(OC)cc2)[C@H]2c3cc(C(=O)N4CCCC4)n(CCF)c3C[C@H]2CN1C(=O)c1ccccc1	HEK293 cAMP ctrl 20µM, TSHR agonist inconclusive
O=C(NCc1ccc(Cl)cc1Cl)c1ccccn1	HEK293 cAMP ctrl 25µM, TSHR agonist inconclusive
Cc1ccc(-c2nnn(CC(=O)Nc3cccc4cccnc34)n2)o1	HEK293 cAMP ctrl 25µM, TSHR agonist inconclusive
COC(=O)[C@@]1(Cc2ccc(OC)cc2)[C@H]2c3cc(C(=O)N4CCCC4)n(CCN4CCOCC4)c3C[C@H]2CN1C(=O)c1ccccc1	HEK293 cAMP ctrl 20µM, TSHR agonist inconclusive
CCOC(=O)c1oc2ccccc2c1NC(=O)c1cccc(OC)c1	HEK293 cAMP ctrl 32µM, TSHR agonist inconclusive, Hsp90 Hop PPI inconclusive
Cc1ccc(S(=O)(=O)N2Cc3ccccc3CC2C(=O)Nc2cc(C)on2)cc1 (configuration not stated)	TSHR agonist 25µM
